The results in this text go back to PubChem BioAssay (NCI).

The panel holds about 83,000 compounds, 20% with a hit somewhere; the sample as a whole holds those more often.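 Cells were grown in 96-well plates and exposed to the test compound at a single concentration for 48 hours; results are reported as percent growth, with values below 10 considered active.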 A number with no mark means an inactive call. Calls of active or inactive are those of the source.

Common to all, as to test: NCI-60 one-dose screen, 48 h (100 = growth as untreated, 0 = no growth, -100 = all killed)
The subject of one assay is NCI-H23 lung. The following applies: 10 µM unless noted.
The next assay relates to NCI-H226 lung. The note with it: 10 µM unless noted.
Another assay deals with NCI-H322M lung. The note with it: 10 µM unless noted.
In another assay the test system is HOP-62 NSCLC. The note with it: 10 µM unless noted.
Another assay relates to NCI-H460 lung. The note with it: 10 µM unless noted.
Another assay deals with HOP-92 NSCLC. The note with it: 10 µM unless noted.
In another assay the test system is NCI-H522 lung. The note with it: 10 µM unless noted.
A further assay has as its system A549/ATCC NSCLC. The following applies: 10 µM unless noted.
A further assay concerns 786-0 renal. The following applies: 10 µM unless noted.
The subject of a further assay is COLO 205 colon. The following applies: 10 µM unless noted.
The next assay has as its system DU-145 prostate. The following applies: 10 µM unless noted.
The test system of another assay is K-562 leukemia. The following applies: 10 µM unless noted.
For another assay, the system named is MALME-3M melanoma. The following applies: 10 µM unless noted.
For another assay, the system named is MDA-MB-231 breast. The note with it: 10 µM unless noted.
The subject of the next assay is RXF 393 renal. The note with it: 10 µM unless noted.
A further assay has as its system SF-268 CNS. The following applies: 10 µM unless noted.
The next assay has as its system SF-295 CNS. The note with it: 10 µM unless noted.
A further assay has as its system SF-539 CNS. The following applies: 10 µM unless noted.
The next assay has as its system UACC-257 melanoma. The note with it: 10 µM.
A further assay relates to M14 melanoma. The following applies: 10 µM unless noted.

For the molecule `Cc1nn(-c2ccc(Cl)cc2)c(C)c1N=Nc1ccc2oc(=O)ccc2c1`, the growth with NCI-H23 lung was 82.4%; with NCI-H226 lung it was 92.9%; in the assay with NCI-H322M lung, 104%; in the assay with HOP-62 NSCLC, 91.7%; in the assay on NCI-H460 lung, 64.9%; in the assay with HOP-92 NSCLC, 76.8%. For the same molecule, the growth in the assay with NCI-H522 lung was 81.7%; in the assay on A549/ATCC NSCLC, 77.6%; in the assay on 786-0 renal it was 78.8%; in the assay on COLO 205 colon it was 105%; in the assay on DU-145 prostate it was 74.5%; with K-562 leukemia, 73.5%. Further, the growth with MALME-3M melanoma was 89.5%; with MDA-MB-231 breast, 77.5%; in the assay on RXF 393 renal, 79.4%; with SF-268 CNS, 85.1%; in the assay with SF-295 CNS, 90%; in the assay on SF-539 CNS, 62.1%. Besides, the results for the growth in the assay on UACC-257 melanoma and with M14 melanoma were 94.6% and 104%, respectively.

As for `O=C(N/N=C\c1ccc(Cl)cc1)c1ccc2nc(-c3ccc(Br)cc3)[nH]c2c1`, the growth with NCI-H23 lung is -36% (active); in the assay with NCI-H226 lung, 9.5% (active); in the assay with NCI-H322M lung it was 41.3%; in the assay with HOP-62 NSCLC, -42.5% (active); in the assay with NCI-H460 lung, -76.4% (active); in the assay with HOP-92 NSCLC, -3.66% (active). The growth in the assay on NCI-H522 lung was 10.5%; with A549/ATCC NSCLC, -51.7% (active); in the assay on 786-0 renal, -73.7% (active); in the assay with COLO 205 colon, -33.4% (active); in the assay on DU-145 prostate, -1.02% (active); in the assay on K-562 leukemia, 2.78% (active). For the same molecule, the growth in the assay with MALME-3M melanoma was -59% (active); with MDA-MB-231 breast it was 18.2%; in the assay with RXF 393 renal it was -46.6% (active); with SF-268 CNS it was 11.9%; in the assay with SF-295 CNS, -37.8% (active); with SF-539 CNS, -5.56% (active). The growth in the assay with UACC-257 melanoma is 3.89% (active); in the assay with M14 melanoma it was -45.6% (active).

For the molecule `CC(C)(C)OC(=O)N1CCN(S(=O)(=O)/N=C2\NC(=O)NC2=C(Cl)Cl)CC1`, the growth was 91.8% in the assay with NCI-H23 lung; 105% in the assay with NCI-H226 lung; 98.9% in the assay with NCI-H322M lung; 105% with HOP-62 NSCLC; 101% in the assay on NCI-H460 lung; 108% in the assay with HOP-92 NSCLC. Besides, the growth in the assay on NCI-H522 lung was -52.4% (active); in the assay on A549/ATCC NSCLC it was 103%; in the assay on 786-0 renal, 101%; with COLO 205 colon, 86.3%; with DU-145 prostate it was 101%; in the assay on K-562 leukemia, 12.6%. Besides, the growth with MALME-3M melanoma was 80.7%; in the assay on MDA-MB-231 breast, 80.7%; in the assay with RXF 393 renal, 70.8%; with SF-268 CNS, 97%; in the assay with SF-295 CNS, 102%; with SF-539 CNS, 99.1%. Moreover, the figures for the growth in the assay with UACC-257 melanoma and in the assay with M14 melanoma were 96.1% and 103%, respectively.

`COc1ccc(Cn2cc3c(c2-c2ccccc2)CCCc2cnoc2-3)cc1`: the growth in the assay on NCI-H23 lung is 77.6%; in the assay on NCI-H226 lung, 79%; in the assay on NCI-H322M lung, 76%; in the assay with HOP-62 NSCLC, 63.8%; in the assay with NCI-H460 lung it was 26.9%; in the assay on HOP-92 NSCLC, 72%. Moreover, the growth in the assay on NCI-H522 lung was 34.9%; in the assay on A549/ATCC NSCLC, 56.6%; with 786-0 renal, 73.3%; in the assay on COLO 205 colon, 40.9%; in the assay on DU-145 prostate, 78.9%; in the assay on K-562 leukemia it was 28.5%. The growth with MALME-3M melanoma was 41.9%; with MDA-MB-231 breast, 60.8%; in the assay on RXF 393 renal, 76.4%; with SF-268 CNS, 73.1%; in the assay on SF-295 CNS, 30%; in the assay on SF-539 CNS, 52.6%. The growth was 76% in the assay with UACC-257 melanoma and 40.5% in the assay with M14 melanoma.

`CN1CCN(c2ccc3c(C(N)=O)c(NC(=O)c4ccc(C(C)(C)C)cc4)sc3c2)CC1`: the growth in the assay on NCI-H23 lung was 79.7%; in the assay on NCI-H226 lung it was 104%; with NCI-H322M lung, 94.7%; in the assay with HOP-62 NSCLC, 86.6%; with NCI-H460 lung, 53.8%; with HOP-92 NSCLC, 79%. Further, the growth was 103% in the assay on NCI-H522 lung; 76.2% with A549/ATCC NSCLC; 71.2% in the assay on 786-0 renal; 70.1% in the assay on COLO 205 colon; 87.4% in the assay with DU-145 prostate; 21.2% in the assay with K-562 leukemia. Besides, the growth is 81.6% in the assay on MALME-3M melanoma; 90.6% with MDA-MB-231 breast; 81.8% in the assay with RXF 393 renal; 97.6% with SF-268 CNS; 79.8% with SF-295 CNS; 63.6% with SF-539 CNS. Also, the growth with UACC-257 melanoma is 92.7%; with M14 melanoma, 90%.

`COc1cc2cc(Oc3ccc(NC(=O)Nc4cc(C(F)(F)F)cc(C(F)(F)F)c4)cc3)c(C)nc2cc1OCCN(C)C`: the growth in the assay on NCI-H23 lung is 104%; in the assay with NCI-H226 lung it was 98.6%; with NCI-H322M lung, 109%; in the assay on HOP-62 NSCLC, 101%; in the assay on NCI-H460 lung it was 107%; with HOP-92 NSCLC, 127%. The growth in the assay with NCI-H522 lung was 102%; in the assay on A549/ATCC NSCLC it was 104%; in the assay with 786-0 renal, 106%; with COLO 205 colon it was 115%; in the assay on DU-145 prostate, 120%; in the assay on K-562 leukemia, 106%. Further, the growth with MALME-3M melanoma was 106%; in the assay with MDA-MB-231 breast it was 104%; with RXF 393 renal it was 112%; in the assay on SF-268 CNS it was 106%; with SF-295 CNS, 103%; with SF-539 CNS, 100%. The values for the growth with UACC-257 melanoma and in the assay with M14 melanoma were 103% and 107%, respectively.

Consider `O=C1c2c(c3c4cccnc4[nH]c3c3ccc4ccccc4c23)C(=O)N1CCN1CCOCC1`, for which the growth with NCI-H23 lung was 45.3%; with NCI-H226 lung, 71.5%; in the assay with NCI-H322M lung, 84.5%; with HOP-62 NSCLC, 47.6%; in the assay on NCI-H460 lung, 10.6%; in the assay with HOP-92 NSCLC, 80.7%. Besides, the growth was 60.5% in the assay with NCI-H522 lung; 55.4% in the assay with A549/ATCC NSCLC; 77.9% with 786-0 renal; 66.8% with COLO 205 colon; 59.9% with DU-145 prostate; 37.2% in the assay with K-562 leukemia. Besides, the growth with MALME-3M melanoma is 64.4%; with MDA-MB-231 breast it was 86.8%; in the assay on RXF 393 renal, 92.8%; with SF-268 CNS, 58.7%; in the assay with SF-295 CNS, 51.4%; in the assay on SF-539 CNS, 55.6%. For the same molecule, the growth in the assay on UACC-257 melanoma was 84.1%; in the assay on M14 melanoma, 47.4%.
